Results from the supplement of paper PMC10338343.
± gives the standard deviation.

tested on: EfPiwi piRISC loaded with L1MC piRNA (26 nt); assay: pre-steady-state target cleavage rate (min^-1); auxiliary factor: none (no Gtsf1); guide: L1MC piRNA 5'p-UAACUAAAUACUAUGCAAGCUGUAGG; higher = faster piRNA-guided slicing of the target
Method in brief: (§1)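 The pre-steady-state cleavage rate was derived from a burst-and-steady-state fit of Cleave-'n-Seq data. For these assays, 1 nM active affinity-purified piRISC loaded with a single synthetic guide was mixed with […] a transcribed, DNA-blocked target RNA library in HEPES–potassium acetate buffer at 33 °C, with or without 500 nM GTSF1 partner protein, for 0–8 or 0–960 min. Sequencing counts of uncleaved targets were normalised to depth and to weakly complementary targets, and k3 was capped at 0.0001 min^-1 after three trials were pooled.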

Sequence	pre-steady-state target cleavage rate
UCCUGCUACAGCUUCGUUAGUAUUUUCAAA	< 0.0001
UCCUGGAUGUCGAUGCAUCAGUAUUUAGUUA	< 0.0001
UCCUGGAUGUCGAAGCAUAGUUUUUACUUA	< 0.0001
UCCUGGAUGUCGAAGCUUAGUAUUUAGUAA	< 0.0001
UCCUGGAUGUCGUUGCAUGUAUUUAGUUA	< 0.0001
UCCUGGAUGUCGAACGUUAGUAAUUAGUAA	< 0.0001
UCCUGGAUGUCGAAGCAUAGUAUAAUCAAA [g8:g16:cont:t1A]	< 0.0001

tested on: EfPiwi piRISC loaded with piRNA #1 (26 nt); assay: pre-steady-state target cleavage rate (min^-1); auxiliary factor: 500 nM Ephydatia muelleri Gtsf1; guide: piRNA #1 5'p-UGAGGUAGUAGGUUGUAUAGUAUCCA; MIWI and MILI are mouse PIWI proteins and EfPiwi is from a freshwater sponge; tags in brackets are library labels; higher = faster piRNA-guided slicing of the target
Method in brief: as §1

Sequence	pre-steady-state target cleavage rate
GGAGACCUAUCUAUACCAACCUACUACCUCA	0.00573 ± 0.0036
GGAGUGGAUACUAUACAACAUACUACCUCA	0.00987 ± 0.0037
GGAGACCAUACUAUACAACCUAGUACCUGA	0.00278 ± 0.0021
GGAGACCUAUGAUAUGUACCUACUACGCUCA	< 0.0001
GGAGUGGAUACUAUACAACCUUCUACGUCA	0.00426 ± 0.0016
GGAGACCAUACAAUACAACCUACUACCUGA	0.00286 ± 0.0028
GGAGACCUUACUAUACAACGCUACUACCUCA	0.00566 ± 0.0038
GGAGACGAUACUAUACUAACCUACUACCUCA	0.00448 ± 0.0044
GGAGACCAUCACUAUACAACCUACUACCUCA	0.0254 ± 0.012
GGAGACCUAUGUAUACAACCAAGUACCUCA	< 0.0001
GGAGAGGAUACUAUACAAUCUACUACCUCA	0.0116 ± 0.0062
GGAGUGGAUACUAUACAACCUACUAGGUCA	0.00356 ± 0.002
GGAGUGGAUACUAUACAUCCAACUACCUCA	0.00457 ± 0.0019
GGAGUGGAUACUAUACAUACCUACUACCUCA	0.0107 ± 0.0063
GGAGUGGAUACUAUACAACGAUCUACCUCA	0.00198 ± 0.0014
GGAGACCAUACUAUACAAUCCUACUACCUCA	0.00501 ± 0.0032
GGAGACGAUACUAUACAACCUAGUACCUCA	0.00506 ± 0.0014

Sequence	pre-steady-state target cleavage rate
GGAGACCAAACUAUACAACCUUCUACCUCA	0.00406 ± 0.0026
GGAGAGGAUACUAUACAUCCUACUACCUGA	0.00462 ± 0.002
GGAGACCUUACUAUACAACCUAGUACCUGA	0.00509 ± 0.0037
GGAGACCUAUGAUAUGUUGCAACUACCACA	< 0.0001
GGAGACGAUACUAUACAACCUAGUACCUGA	0.00389 ± 0.001
GGAGUGGAUACUAUACAAGCAACUACCUCA	0.00256 ± 0.0013
GGAGACCUAUGAUAUGUACCAACUACCACA	< 0.0001
GGAGACCUAACUAUACAACCUAGUACGUCA	0.00403 ± 0.0029
GGAGAGGAUAGUAUACAACCUACAACCUCA	0.00249 ± 0.0021
GGAGAGGAUACUAUACAACCUAACUACCUCA	0.00656 ± 0.0027
GGAGAGGAUACUAUACAACCUAGUACGUCA	0.0044 ± 0.0019
GGAGACGUUUCUAUACAACCUACUACCUCA	0.0117 ± 0.0062
GGAGACGAUACUAUACAACCUUCUACCUGA	0.0056 ± 0.0024
GGAGACCAUACUAUAAAACCUACUACCUCA	0.00433 ± 0.0026
GGAGACGAUACUAUACAACCUAUUACCUCA	0.0146 ± 0.0053
GGAGACCUAACUAUACAACCUUCUACCUGA	0.00465 ± 0.0036
